# PubChem BioAssay (NCATS)
# Values joined by “and” are separate entries in the source; they are usually repeats but may differ in a detail not shown here. Identical values can stand only once. A number with no mark means an inactive call. Records with an inconclusive call do not appear. Where a call stands in place of a potency, no number is given. Active and inactive are the calls of the source. Unless noted, the call rests on the fitted dose curve; in most records, active means well fitted curve in the direction sought with a large enough effect; inconclusive means small, poorly fitted or top-dose-only effect, or another doubt; inactive means no such curve, though single readings can be large; an effect the other way counts as inactive or inconclusive.
# What was measured:
# Es-2 = assay: Primary qHTS to identify gynecologic anti-cancer compounds using libraries of approved drugs and bioactive compounds (AID 1345084); conditions: Gynecologic cancer cell panel viability, ATPlite luminescence, 48 h; series mostly up to 57.5 µM; further: nearly all actives have a fitted effect of over 55% in size
# Summary of the method: (§1)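 In this quantitative HTS, cell killing is estimated from loss of ATP-dependent luciferase light. Cells see five compound concentrations over a 48 h exposure.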
# HeLa = assay: as above; conditions: Gynecologic cancer cell panel viability, ATPlite luminescence, 48 h; series mostly up to 57.5 µM
# Summary of the method: as §1
# Hek293T = assay: as above; conditions: Gynecologic cancer cell panel viability, ATPlite luminescence, 48 h, control line for the selectivity index; series mostly up to 57.5 µM
# Summary of the method: as §1
# JEG-3 = assay: as above; conditions: Gynecologic cancer cell panel viability, ATPlite luminescence, 48 h; series mostly up to 57.5 µM
# Summary of the method: as §1
# OV90 = assay: as above; conditions: Gynecologic cancer cell panel viability, ATPlite luminescence, 48 h; series mostly up to 57.5 µM
# Summary of the method: as §1
# PA-1 = assay: as above; conditions: Gynecologic cancer cell panel viability, ATPlite luminescence, 48 h; series mostly up to 57.5 µM
# Summary of the method: as §1
# SKOV3 = assay: as above; conditions: Gynecologic cancer cell panel viability, ATPlite luminescence, 48 h; series mostly up to 57.5 µM
# Summary of the method: as §1
# Tov-21-G = assay: as above; conditions: Gynecologic cancer cell panel viability, ATPlite luminescence, 48 h; series mostly up to 57.5 µM
# Summary of the method: as §1
# Tov112D = assay: as above; conditions: Gynecologic cancer cell panel viability, ATPlite luminescence, 48 h; series mostly up to 57.5 µM
# Summary of the method: as §1
# [1] = Drug repurposing screens with cells derived from glioblastoma tumor samples (AID 1345199); conditions: GBM patient neurospheres viability, ATP luminescence, 48 h; further: nearly all actives have a fitted effect of over 40% in size; further: potency means the concentration at half of the fitted maximal effect
# Summary of the method: (§2)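 Four patient lines of CD133+ GBM neurospheres were screened at several concentrations; hits were retested in those lines plus three slower-growing GBM lines, using 48-hour treatment and ATP-based viability.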
# astro = assay: as above; conditions: viability, ATP luminescence, 48 h; series mostly up to 45.9 µM
# Summary of the method: as §2
# [2] = qHTS assay for small molecule activators of the human pregnane X receptor (PXR) signaling pathway (AID 720659; call rule not given here)
# [3] = qHTS assay to identify inhibitors of the type 1 interferon - major histocompatibility complex class I in skeletal muscle: Counter screen cell viability and HiBit confirmation (AID 1347412); conditions: iHSKM muscle cells + IFN-b, HiBiT or CellTiter-Glo, 24 h; Potency: HiBiT; Viability, at 45.9 µM (top of the series); further: nearly all actives have a fitted effect of over 60% in size
# Summary of the method: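 After 24 h with human IFN-beta (4 ng/ml) and compound titrations (top 46 uM final, 1:3, 12 points), HLA-B HiBit myoblasts were lysed for either Nano-Glo HiBiT luminescence or CellTiter Glo viability on paired plates.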
# [4] = at 45.9 µM (top of the series), tumour line B
# [5] = at 45.9 µM (top of the series), tumour line D
# [6] = at 46 µM (top of the series), tumour line A
structure (smiles),measurement,setting,value
NCC(CC(=O)O)c1ccc(Cl)cc1 (stereo unspecified),"activity change, negative = cytotoxicity",Es-2,4.42% [at 0.462 µM]
same,"activity change, negative = cytotoxicity",HeLa,8.44% [at 0.462 µM]
same,"activity change, negative = cytotoxicity",Hek293T,-3.58% [at 0.462 µM]
same,"activity change, negative = cytotoxicity",JEG-3,-6.96% [at 0.462 µM]
same,"activity change, negative = cytotoxicity",OV90,19.2% [at 0.462 µM]
same,"activity change, negative = cytotoxicity",PA-1,5.78% [at 0.462 µM]
same,"activity change, negative = cytotoxicity",SKOV3,1.02% [at 0.462 µM]
same,"activity change, negative = cytotoxicity",Tov-21-G,5.93% [at 0.462 µM]
same,"activity change, negative = cytotoxicity",Tov112D,-1.06% [at 0.462 µM]
same,"activity, negative = cell killing",[1]; [4],-0.559%
same,"activity, negative = cell killing",[1]; [5],-15.2%
same,"activity, negative = cell killing",[1]; [6],-26.1%
same,Potency,astro,inactive
CCC1(C2=NCCN2)Cc2ccccc2O1 (stereo unspecified),Potency,Es-2,inactive
same,Potency,HeLa,inactive
same,Potency,Hek293T,inactive
same,Potency,JEG-3,inactive
same,Potency,OV90,inactive
same,Potency,PA-1,inactive
same,Potency,SKOV3,inactive
same,Potency,Tov-21-G,inactive
same,Potency,Tov112D,inactive
same,"activity, negative = cell killing",[1]; [4],-22.3%
same,"activity, negative = cell killing",[1]; [5],-18%
same,Potency,[1]; tumour line A,7.08 µM (active)
O=c1[nH]c2ccccc2n1C1CCN(CCCC(c2ccc(F)cc2)c2ccc(F)cc2)CC1,Potency,Es-2,inactive
same,Potency,HeLa,inactive
same,Potency,Hek293T,inactive
same,Potency,JEG-3,inactive
same,Potency,PA-1,inactive
same,Potency,Tov-21-G,inactive
same,Potency,Tov112D,inactive
same,Potency,[1]; tumour line A,2.82 µM (active)
same,Potency,[1]; tumour line B,8.91 µM (active)
same,Potency,[1]; tumour line D,5.62 µM (active)
same,Potency,astro,17.8 µM (active)
same,outcome,[2],inactive
Cc1ccc(-c2nc3ccc(C)cn3c2CC(=O)N(C)C)cc1,Potency,Es-2,inactive
same,Potency,HeLa,inactive
same,Potency,Hek293T,inactive
same,Potency,OV90,inactive
same,Potency,PA-1,inactive
same,Potency,SKOV3,inactive
same,Potency,Tov-21-G,inactive
same,Potency,Tov112D,inactive
same,"activity, negative = cell killing",[1]; [4],-10.9%
same,"activity, negative = cell killing",[1]; [5],2.33%
same,"activity, negative = cell killing",[1]; [6],-24.8%
same,Potency,astro,inactive
CC(C)CC(N(C)C)C1(c2ccc(Cl)cc2)CCC1 (stereo unspecified),Potency,Es-2,inactive
same,Potency,HeLa,inactive
same,Potency,Hek293T,inactive
same,Potency,JEG-3,inactive
same,Potency,OV90,inactive
same,Potency,PA-1,inactive
same,Potency,Tov-21-G,inactive
same,Potency,Tov112D,inactive
same,"activity, negative = cell killing",[1]; [4],-27.3%
same,"activity, negative = cell killing",[1]; [5],-16.7%
same,"activity, negative = cell killing",[1]; [6],-28.1%
same,Potency,astro,inactive
OCCOc1ccccc1,Potency,Es-2,inactive
same,Potency,HeLa,inactive
same,Potency,Hek293T,inactive
same,Potency,OV90,inactive
same,Potency,PA-1,inactive
same,Potency,SKOV3,inactive
same,Potency,Tov-21-G,inactive
same,Potency,Tov112D,inactive
same,"activity, negative = cell killing",[1]; [4],3.03% and -11.2%
same,"activity, negative = cell killing",[1]; [5],-21.5% and 1.35%
same,"activity, negative = cell killing",[1]; [6],-19.1%
same,Potency,astro,inactive
same,outcome,[2],inactive
COc1ccccc1N1CCNCC1,Potency,Es-2,inactive
same,Potency,HeLa,inactive
same,Potency,Hek293T,inactive
same,Potency,OV90,inactive
same,Potency,PA-1,inactive
same,Potency,SKOV3,inactive
same,Potency,Tov-21-G,inactive
same,Potency,Tov112D,inactive
same,"activity, negative = cell killing",[1]; [4],-16.5%
same,"activity, negative = cell killing",[1]; [5],-3.17%
same,"activity, negative = cell killing",[1]; [6],-37.1%
same,Potency,astro,inactive
COC[C@H]1OC(=O)c2coc3c2[C@@]1(C)C1=C(C3=O)C2CCC(=O)[C@@]2(C)C[C@H]1OC(C)=O (stereo partly specified),Potency,Es-2,inactive
same,Potency,HeLa,inactive
same,Potency,Hek293T,inactive
same,Potency,JEG-3,inactive
same,Potency,OV90,inactive
same,Potency,Tov-21-G,inactive
same,Potency,Tov112D,inactive
same,Potency,[3],inactive
Cc1ccc2c(c1)C1CN(C)CCC1N2 (stereo unspecified),Potency,Es-2,inactive
same,Potency,HeLa,inactive
same,Potency,Hek293T,inactive
same,Potency,OV90,inactive
same,Potency,PA-1,inactive
same,Potency,SKOV3,inactive
same,Potency,Tov-21-G,inactive
same,Potency,Tov112D,inactive
same,"activity, negative = cell killing",[1]; [4],-7.68%
same,"activity, negative = cell killing",[1]; [5],-17.4%
same,Potency,astro,inactive
N[C@@H](Cc1ccc(Oc2cc(I)c(O)c(I)c2)c(I)c1)C(=O)O,Potency,Es-2,inactive
same,Potency,HeLa,inactive
same,Potency,Hek293T,inactive
same,Potency,OV90,inactive
same,Potency,PA-1,inactive
same,Potency,SKOV3,inactive
same,Potency,Tov-21-G,inactive
same,Potency,Tov112D,inactive
same,"activity, negative = cell killing",[1]; [4],-6.2%
same,"activity, negative = cell killing",[1]; [5],-17.5%
same,"activity, negative = cell killing",[1]; [6],-27.6%
same,Potency,astro,inactive
CCN(CC)C(=O)N[C@@H]1C=C2c3cccc4[nH]cc(c34)C[C@@H]2N(C)C1,Potency,Es-2,inactive
same,Potency,HeLa,inactive
same,Potency,Hek293T,inactive
same,Potency,OV90,inactive
same,Potency,PA-1,inactive
same,Potency,SKOV3,inactive
same,Potency,Tov-21-G,inactive
same,Potency,Tov112D,inactive
same,"activity, negative = cell killing",[1]; [4],-7.53%
same,"activity, negative = cell killing",[1]; [5],-22.7%
same,Potency,astro,inactive
C#CCN(C)[C@H](C)Cc1ccccc1,Potency,Es-2,inactive
same,Potency,HeLa,inactive
same,Potency,Hek293T,inactive
same,Potency,JEG-3,inactive
same,Potency,OV90,inactive
same,Potency,PA-1,inactive
same,Potency,Tov-21-G,inactive
same,Potency,Tov112D,inactive
same,"activity, negative = cell killing",[1]; [4],-10.5%
same,"activity, negative = cell killing",[1]; [5],-14.3%
same,"activity, negative = cell killing",[1]; [6],-47.6%
same,Potency,astro,inactive
CCN(C(C)=O)c1cccc(-c2ccnc3c(C#N)cnn23)c1,Potency,Es-2,inactive
same,Potency,HeLa,inactive
same,Potency,Hek293T,inactive
same,Potency,OV90,inactive
same,Potency,PA-1,inactive
same,Potency,SKOV3,inactive
same,Potency,Tov-21-G,inactive
same,Potency,Tov112D,inactive
same,"activity, negative = cell killing",[1]; [4],-13.5%
same,"activity, negative = cell killing",[1]; [5],-2.81%
same,Potency,astro,inactive
O=P1(NCCCl)OCCCN1CCCl (stereo unspecified),Potency,Es-2,inactive
same,Potency,HeLa,inactive
same,Potency,Hek293T,inactive
same,Potency,OV90,inactive
same,Potency,PA-1,inactive
same,Potency,SKOV3,inactive
same,Potency,Tov-21-G,inactive
same,Potency,Tov112D,inactive
same,"activity, negative = cell killing","[1]; at 21.2 µM (top of the series), tumour line B",-10.6%
same,"activity, negative = cell killing","[1]; at 21.2 µM (top of the series), tumour line D",-4.8%
same,"activity, negative = cell killing","[1]; at 21.3 µM (top of the series), tumour line A",-27.9%
same,Potency,astro,inactive
NCCc1cc(O)c(O)cc1O,Potency,Es-2,inactive
same,Potency,HeLa,inactive
same,Potency,Hek293T,inactive
same,Potency,OV90,inactive
same,Potency,PA-1,inactive
same,Potency,SKOV3,inactive
same,Potency,Tov-21-G,inactive
same,Potency,Tov112D,inactive
same,"activity, negative = cell killing",[1]; [4],-19%
same,"activity, negative = cell killing",[1]; [5],-22%
same,Potency,astro,inactive
CN(C)CCc1ccc(O)cc1,Potency,Es-2,inactive
same,Potency,HeLa,inactive
same,Potency,Hek293T,inactive
same,Potency,JEG-3,inactive
same,Potency,PA-1,inactive
same,Potency,SKOV3,inactive
same,Potency,Tov-21-G,inactive
same,Potency,Tov112D,inactive
same,"activity, negative = cell killing",[1]; [4],-0.64%
same,"activity, negative = cell killing",[1]; [5],-12.6%
same,Potency,astro,inactive
N[C@@H]1C[C@H]1c1ccccc1,Potency,Es-2,inactive
same,Potency,HeLa,inactive
same,Potency,Hek293T,inactive
same,Potency,OV90,inactive
same,Potency,PA-1,inactive
same,Potency,SKOV3,inactive
same,Potency,Tov-21-G,inactive
same,Potency,Tov112D,inactive
same,"activity, negative = cell killing",[1]; [4],-7.72%
same,"activity, negative = cell killing",[1]; [5],-6.02%
same,Potency,astro,inactive
